Source: PubChem (National Center for Advancing Translational Sciences (NCATS))
Pf growth 96h – Primary qHTS for delayed death inhibitors of the malarial parasite plastid, 96 hour incubation; P. falciparum luciferase reporter growth, 96 h; Potency, µM (top dose mostly 28.7 µM), without a hit: at the top dose activity change, negative = inhibition, usual class: inhibitors; hit rate 6.9% among 320,000; also: potency is read from the fitted curve at half-maximal effect; % is scaled to controls: 0 for no effect and ±100 for the full control effect
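Compounds incubated with erythrocytes infected by luciferase-expressing P. falciparum (2% hematocrit, 0.05% parasitemia final) for 96 hours, 37 C in 5% CO2. Growth inhibition scored as decreased luciferase luminescence.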
Giardia FBPA inh – qHTS Assay for Inhibitors of Fructose-1,6-bisphosphate Aldolase from Giardia Lamblia. A8B2U2. purified Giardia FBPA. Potency, µM (titrated, usually from 59.6 µM), without a hit: at the highest dose activity, negative = inhibition, usual class: inhibitors. hit rate 0.71% among 290,000. AID 2451, 2010; also: potency is read from the fitted curve at half-maximal effect; % is scaled to controls: 0 for no effect and ±100 for the full control effect; nearly all actives have a fitted effect of over 55% in size
Target sequence (A8B2U2 whole entry, looked up): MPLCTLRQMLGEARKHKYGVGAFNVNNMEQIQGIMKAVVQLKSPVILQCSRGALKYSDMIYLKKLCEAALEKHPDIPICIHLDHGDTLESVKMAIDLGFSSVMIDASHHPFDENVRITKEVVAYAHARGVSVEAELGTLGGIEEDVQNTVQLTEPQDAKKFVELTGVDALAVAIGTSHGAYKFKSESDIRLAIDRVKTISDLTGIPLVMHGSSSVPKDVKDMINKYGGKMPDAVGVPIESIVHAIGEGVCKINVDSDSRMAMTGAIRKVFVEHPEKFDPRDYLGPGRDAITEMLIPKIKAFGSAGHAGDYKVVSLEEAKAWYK
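40 nM FBPA preincubated 10 min at RT with compound (up to 57.5 uM final), then substrate plus GAPDH/TPI/NAD/arsenate coupling and diaphorase/resazurin added. Fluorescence read after 20 min at RT, 525/598 nm.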
Pf growth 48h – Primary qHTS for delayed death inhibitors of the malarial parasite plastid, 48 hour incubation; P. falciparum luciferase growth in erythrocytes, 48 h; Potency, µM (top dose mostly 28.7 µM), for inactives: at the top dose activity change, negative = inhibition, actives largely listed as inhibitors; hit rate 5.9% among 310,000; AID 504832, 2011; also: potency is read from the fitted curve at half-maximal effect; % is scaled to controls: 0 for no effect and ±100 for the full control effect
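Luciferase-expressing P. falciparum in infected erythrocytes (2% hematocrit, 0.1% parasitemia final) in RPMI 1640/0.5% Albumax were exposed to compound for 48 hours at 37 C, 5% CO2; growth read as luminescence.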
Shiga inhibitor – A qHTS for Small Molecule Inhibitors of Shiga Toxin. hit rate 9.2% among 290,000. AID 2315, 2010. inhibition, % at 38.7 µM. Vero cells, Shiga toxin protein synthesis inhibition reporter; in the data active = inhibition mostly above about 28%, no sharp cut-off; inactive = mostly below about 43%; also: 0% is about no effect
NS1 inh – qHTS Assay for Inhibitors of Influenza NS1 Protein Function. Potency, µM (highest dose often 46.1 µM), for the others: at the top dose activity, positive = more growth. hit rate 0.4% among 270,000. AID 2326, 2010; calls by dose curve; also: potency is read from the fitted curve at half-maximal effect; actives are rising curves; nearly all actives have a fitted effect of over 50% in size
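Recovery from NS1-induced slow growth read by OD600 in budding yeast switched to galactose assay medium (pH 6.0, -URA) at 1:100 dilution. Compound 23 nl per well; the matching strain lacking NS1 serves as control.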
Cycloheximide cs – Cycloheximide Counterscreen for Small Molecule Inhibitors of Shiga Toxin | cell reporter, cycloheximide protein synthesis inhibition counterscreen | AID 2314, 2010 | max response, % | hit rate 12% among 300,000; in the data active = max response mostly above about 13%, no sharp cut-off; inactive = mostly below about 14%; also: read at 38.3 µM for the half of the compounds with a filed dose; 0% is about no effect
* marks the source's active call; other numbers are inactive results. In the library only some 21% were active in any assay of this set; here they are far more common. Unless noted, calls follow the shape of the dose curve; as a rule, active = well fitted curve in the direction sought with a large enough effect; inconclusive = small, poorly fitted or top-dose-only effect, or another doubt; inactive = no such curve, though single readings can be large; an effect the other way counts as inactive or inconclusive.

Screening COc1c(C(=O)Nc2ccc(Cc3ccncc3)cc2)ccc2ccccc12 returned Pf growth 96h -4.7%, Giardia FBPA inh -7.5%, Pf growth 48h inconclusive, Shiga inhibitor 95.9*, NS1 inh -81.0% and Cycloheximide cs 19.8*.
CCC(=O)NNC(=O)c1cc(COc2cc(Cl)cc(Cl)c2)on1 was read as Pf growth 96h 26.5%, Giardia FBPA inh 0.9%, Pf growth 48h -5.8%, Shiga inhibitor 12.1, NS1 inh -10.1% and Cycloheximide cs 0.8.
CCc1cc(CNC(=O)c2cc(COc3ccc(C)nc3)on2)on1 was read as Pf growth 96h -3.6%, Pf growth 48h -2.4%, Shiga inhibitor 59.2*, NS1 inh -9.3% and Cycloheximide cs 44.1*.
`COc1cccc(NC(=O)COC(=O)c2c(F)cccc2Cl)c1` gave Pf growth 96h 223.8%, Giardia FBPA inh -6.1%, Pf growth 48h 134.7%, Shiga inhibitor 94.9*, NS1 inh -3.4% and Cycloheximide cs 36.9*.
Screening CSCCC(NC(=O)c1ccco1)C(=O)N(C)CC(=O)Nc1ccccc1Br (stereo not drawn) returned Pf growth 96h 11.3% and Pf growth 48h inconclusive.
Screening Cc1c(Cl)cccc1Nc1nc(NCCO)c2ccccc2n1 returned Pf growth 96h inconclusive, Giardia FBPA inh -27.6%, Pf growth 48h inconclusive, Shiga inhibitor 44.7*, NS1 inh -66.6% and Cycloheximide cs 16.5*.
For COc1ccc(C)c2sc(N(CCCN(C)C)C(=O)c3ccc4c(c3)OCCO4)nc12 the results were Pf growth 96h 8.28µM* and Pf growth 48h 9.28µM*.
CCN(CC)CCN1C(=O)C2C3c4ccccc4C(c4ccccc43)C2C1=O (stereo not drawn) was read as Pf growth 96h 5.22µM*, Giardia FBPA inh 2.2%, Pf growth 48h inconclusive, Shiga inhibitor -16.4, NS1 inh 1.0% and Cycloheximide cs 4.3.
For O=C(CSc1cccc2cccnc12)Nc1ccccc1F the results were Pf growth 96h inconclusive, Giardia FBPA inh -11.2%, Pf growth 48h 15.4%, Shiga inhibitor 21.6, NS1 inh -41.0% and Cycloheximide cs 15.5*.
CC(NC(=O)CCNC(=O)N1CCn2c1nc1ccccc12)c1ccccc1 (stereo not drawn) was read as Pf growth 96h 2.9%, Giardia FBPA inh 11.4%, Pf growth 48h 3.9%, Shiga inhibitor 24.7, NS1 inh -3.5% and Cycloheximide cs -2.1.
`CCCCOC(=O)c1ccc(NC(=O)c2c(OC)cccc2OC)cc1` gave Pf growth 96h 10.0%, Giardia FBPA inh -4.5%, Pf growth 48h -11.5%, Shiga inhibitor 21.3, NS1 inh -0.1% and Cycloheximide cs 1.3.
`COc1ccc(/C=N\NC(=O)COc2ccccc2Cl)cc1Cn1nc(C)cc1C` gave Pf growth 96h inconclusive, Giardia FBPA inh 5.0%, Pf growth 48h -0.2%, Shiga inhibitor -12.6, NS1 inh -7.8% and Cycloheximide cs -3.9.
Screening CCCN1C(=O)/C(=N\OCC(=O)NC23CC4CC(CC(C4)C2)C3)c2ccccc21 returned Pf growth 96h inconclusive, Giardia FBPA inh 3.2%, Pf growth 48h 14.7µM*, Shiga inhibitor 2.7, NS1 inh -8.8% and Cycloheximide cs -2.9.
CCCOc1ccc(C(=O)NNC(=O)CCNC(=O)c2ccco2)cc1OC was read as Pf growth 96h 43.5% and Pf growth 48h 43.9%.
COc1ccc(CCNCC2CCCO2)cc1 (stereo not drawn) was read as Pf growth 96h 0.0%, Giardia FBPA inh inconclusive, Pf growth 48h 28.5%, Shiga inhibitor 23.7*, NS1 inh -22.9% and Cycloheximide cs 18.4*.
For S=c1nc(SCc2ccccc2)[nH]c2ccccc12 the results were Pf growth 96h 1.65µM*, Giardia FBPA inh 10.2%, Pf growth 48h -5.8%, Shiga inhibitor 11.2 and Cycloheximide cs 8.6.
`CSCCNC(=O)c1ccc(OC2CCN(S(=O)(=O)N(C)C)CC2)cc1` gave Pf growth 96h 0.0%, Giardia FBPA inh 0.1%, Pf growth 48h -1.6%, NS1 inh 4.4% and Cycloheximide cs 1.1.
